Assay results reported in PubChem BioAssay (EPA / NIEHS).
Some structures have more than one record in an assay (separate samples or runs), and their calls can disagree. Active and inactive are the calls of the source. Rule for the calls: active = hit-call score of the fitted dose curve at least 0.9, where 1 is the maximum; inactive = score below 0.9.

Key:
[1] = molecular target: Transcription factor E2F1 (Homo sapiens) (UniProt Q01094); assay: ATG_E2F_CIS: Attagene CIS-FACTORIAL HepG2 Assay for human E2F Transcription Factor 1 (AID 2282935); settings: HepG2 Attagene cis-reporter, E2F reporter RNA transcripts; actives raise or lower the signal
Outline: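 In this cis-factorial format, endogenous factor activity drives transfected reporters in HepG2; transcripts collected at 24 h are quantified by fluorescence after RT-PCR and capillary separation.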

[2] = ATG_E_Box_CIS: Attagene CIS-FACTORIAL HepG2 Assay for human Enhancer Box (E-box) (AID 2282936); settings: HepG2 E-box cis-reporter transcription, actives raise or lower the signal
Outline: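 Measured 24 h post-dosing in HepG2 cells transfected with multiple cis-regulated reporter units, signal being reporter mRNA induction detected by fluorescent RT-PCR with capillary electrophoresis; gain or loss fitted against DMSO.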

[3] = ATG_M_61_CIS: Attagene CIS-FACTORIAL HepG2 Assay for M61 Transcription Factor (Internal Marker) (AID 2282937); settings: HepG2 Attagene CIS-FACTORIAL M61 internal marker reporter; actives raise or lower the signal
Outline: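 Using transiently transfected HepG2 liver cells, reporter transcript levels were assessed 24 h post-dosing by RT-PCR and capillary electrophoresis. Changes in either direction were fitted relative to DMSO controls.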

[4] = ATG_EGR_CIS: Attagene CIS-FACTORIAL HepG2 Assay for human Early Growth Response 1 (EGR1) (AID 2282938); settings: HepG2 Attagene CIS-FACTORIAL EGR reporter mRNA; actives raise or lower the signal
Outline: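 Fluorescent capillary-electrophoresis signal of reporter cDNA fragments serves as read-out. HepG2 cells bear transiently transfected cis-promoter reporter units and are exposed 24 h; gain- or loss-of-signal is fitted against DMSO.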

[5] = ATG_M_19_CIS: Attagene CIS-FACTORIAL HepG2 Assay for M19 Transcription Factor (Internal Marker) (AID 2282939); settings: HepG2 Attagene CIS-FACTORIAL M19 internal marker reporter; actives raise or lower the signal
Outline: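 Following a 24 h exposure, RNA from transfected HepG2 cells was reverse-transcribed, PCR-amplified with reporter-specific primers, end-labelled with 6-FAM and HpaI-digested before capillary separation. Values represent gain or loss versus DMSO.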

[6] = ATG_ERE_CIS: Attagene CIS-FACTORIAL HepG2 Assay for Estrogen Response Element (ERE) (AID 2282940); settings: HepG2 ERE cis-reporter, Attagene RNA transcript; actives raise or lower the signal
Outline: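 HepG2, transient cis-reporter units, 24 h exposure. RNA isolated, oligo(dT) RT, reporter-specific PCR, FAM extension, HpaI cut, CE detection. Gain/loss-of-signal vs DMSO.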

[7] = molecular target: Hepatocyte nuclear factor 3-beta (Homo sapiens) (UniProt Q9Y261); assay: ATG_FoxA2_CIS: Attagene CIS-FACTORIAL HepG2 Assay for human Forkhead box A2 (FOXA2) (AID 2282942); settings: HepG2 cis-reporter transcription factor activity, 24 h; actives raise or lower the signal
Outline: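 Fluorescence signal of reporter cDNA fragments, separated by capillary electrophoresis, reflects endogenous transcription factor activity in transfected HepG2 after 24 h. Both increases and decreases fitted against DMSO.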

[8] = ATG_FoxO_CIS: Attagene CIS-FACTORIAL HepG2 Assay for human Forkhead box O (FoxO) (AID 2282943); settings: HepG2 Attagene cis-reporter, FoxO element, mRNA; actives raise or lower the signal
Outline: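 24 h chemical exposure, HepG2 with transient cis-MRTU transfection. RNA extraction, oligo(dT) RT, reporter-specific PCR, primer-extension labelling, HpaI digestion, CE fragment analysis; bidirectional fit, DMSO baseline.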

[9] = ATG_GATA_CIS: Attagene CIS-FACTORIAL HepG2 Assay for human GATA Binding Protein (AID 2282944); settings: HepG2 GATA cis-element reporter, Attagene multiplex mRNA; actives raise or lower the signal
Outline: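 DMSO serves as negative control and baseline for bidirectional fitting of reporter mRNA changes. HepG2 cells bearing transiently transfected cis-promoter reporters were exposed 24 h; transcripts detected via RT-PCR and capillary electrophoresis.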

[10] = ATG_GLI_CIS: Attagene CIS-FACTORIAL HepG2 Assay for human Zinc Finger Protein GLI1 (AID 2282945); settings: HepG2, Attagene cis-factorial reporter mRNA, GLI element; actives raise or lower the signal
Outline: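 HepG2 cells transiently transfected with cis-promoter multiplexed reporter units report endogenous transcription factor activity. After 24 h chemical exposure, reporter mRNA was quantified by RT-PCR, 6-FAM labelling, HpaI digestion and capillary electrophoresis, with bidirectional fitting against DMSO.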

[11] = ATG_GRE_CIS: Attagene CIS-FACTORIAL HepG2 Assay for human Glucocorticoid Response Elements (GRE) (AID 2282947); settings: HepG2 GRE cis-reporter, Attagene multiplex mRNA; actives raise or lower the signal
Outline: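 HepG2, transient cis-reporter transfection, 24 h. Reporter mRNA: RT-PCR then CE, fluorescence. Fit both directions vs DMSO.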

[12] = ATG_ISRE_CIS: Attagene CIS-FACTORIAL HepG2 Assay for human Interferon Regulatory Factor 1 (IRF1) binding to an Interferon-Stimulated Response Element (ISRE) (AID 2282948); settings: HepG2 ISRE cis-reporter (Attagene), mRNA transcription readout; actives raise or lower the signal
Outline: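 Uses HepG2 liver cells transfected with cis-regulated reporters and measures mRNA 24 h post-dosing through RT-PCR, primer-extension labelling and capillary electrophoresis, with DMSO as negative control.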

[13] = ATG_M_32_CIS: Attagene CIS-FACTORIAL HepG2 Assay for M32 Transcription Factor (Internal Marker) (AID 2282949); settings: HepG2 Attagene cis-factorial M32 reporter, mRNA; actives raise or lower the signal;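 note: background control marker of the multiplexed CIS panel rather than a real target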
Outline: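 Using DMSO as baseline, bidirectional curve fits were applied to reporter mRNA signals. These came from transiently transfected HepG2 cells exposed for 24 h, with RNA analysed by RT-PCR, FAM primer extension, HpaI digestion and CE.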

[14] = ATG_M_06_CIS: Attagene CIS-FACTORIAL HepG2 Assay for M06 Transcription Factor (Internal Marker) (AID 2282950); settings: HepG2 Attagene CIS-FACTORIAL M06 internal marker reporter; actives raise or lower the signal
Outline: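 Fluorescence-labelled RT-PCR products from cis-promoter reporter units, cut with HpaI and resolved by capillary electrophoresis, give the signal. Cells are human HepG2, dosed for 24 h. Serves as background control, fitted relative to DMSO.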

[15] = molecular target: Hepatocyte nuclear factor 6 (Homo sapiens) (UniProt Q9UBC0); assay: ATG_HNF6_CIS: Attagene CIS-FACTORIAL HepG2 Assay for human Hepatocyte Nuclear Factor 6 (HNF6) (AID 2282952); settings: HepG2 Attagene cis-factorial HNF6 reporter transcription; actives raise or lower the signal
Outline: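 Using cis-element reporters in HepG2 liver cells, the assay tracks endogenous factor-driven transcription 24 h post-dosing. Signal comes from 6-FAM-labelled, HpaI-digested RT-PCR fragments, with gain or loss scored against DMSO.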

[16] = molecular target: Heat shock factor protein 1 (Homo sapiens) (UniProt Q00613); assay: ATG_HSE_CIS: Attagene CIS-FACTORIAL HepG2 Assay for human Heat Shock Transcription Factor 1 (HSE) (AID 2282953); settings: HepG2 HSE cis-reporter, Attagene RNA transcription; actives raise or lower the signal
Outline: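 After a 24 h incubation with test chemical, transfected HepG2 cells were harvested for RNA; reporter transcripts were measured by RT-PCR and capillary electrophoresis. Values reflect gain or loss of signal relative to DMSO.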

[17] = ATG_MRE_CIS: Attagene CIS-FACTORIAL HepG2 Assay for human Metal Responsive Element (MRE) (AID 2282954); settings: HepG2 MRE cis-reporter transcription, Attagene multiplex; actives raise or lower the signal
Outline: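 Readout: capillary electrophoresis of 6-FAM-labelled, HpaI-digested RT-PCR reporter products. System: HepG2 cells carrying transient multiplexed cis reporters, dosed 24 h. Analysis: bidirectional fit, DMSO baseline.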

[18] = molecular target: Hypoxia-inducible factor 1-alpha (Homo sapiens) (UniProt Q16665); assay: ATG_HIF1a_CIS: Attagene CIS-FACTORIAL HepG2 Assay for human Hypoxia Inducible Factor 1 (HIF1A) (AID 2282951); settings: HepG2 Attagene cis-factorial HIF1a reporter transcription; actives raise or lower the signal
Outline: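 Endogenous-TF cis reporter readout, human HepG2 cells, 24 h incubation; mRNA detected via RT-PCR and capillary electrophoresis fluorescence; DMSO-normalised bidirectional fitting.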

[19] = molecular target: Bile acid receptor (Homo sapiens) (UniProt Q96RI1); assay: ATG_IR1_CIS: Attagene CIS-FACTORIAL HepG2 Assay for human Nuclear Receptor Subfamily 1 Group H Member 4 (NR1H4), IR1 submotif (AID 2282946); settings: IR1 reporter transcription, actives raise or lower the signal
Outline: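 Readout: reporter transcript levels by RT-PCR with fluorescent capillary electrophoresis, from HepG2 cells transiently transfected with multiplexed cis-regulated reporters and dosed 24 h. Gain- or loss-of-signal fitted versus DMSO negative control.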

[20] = ATG_Ets_CIS: Attagene CIS-FACTORIAL HepG2 Assay for human Erythroblast Transformation Specific (ETS) (AID 2282941); settings: HepG2 ETS cis-reporter transcription, actives raise or lower the signal
Outline: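 Bidirectional fit versus DMSO of reporter mRNA signal, detected by RT-PCR and capillary electrophoresis in HepG2 cells transiently transfected with cis-element reporters and dosed 24 h.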

Measured: AC50

Chain of Bile acid receptor (Homo sapiens) (Q96RI1 whole entry, looked up): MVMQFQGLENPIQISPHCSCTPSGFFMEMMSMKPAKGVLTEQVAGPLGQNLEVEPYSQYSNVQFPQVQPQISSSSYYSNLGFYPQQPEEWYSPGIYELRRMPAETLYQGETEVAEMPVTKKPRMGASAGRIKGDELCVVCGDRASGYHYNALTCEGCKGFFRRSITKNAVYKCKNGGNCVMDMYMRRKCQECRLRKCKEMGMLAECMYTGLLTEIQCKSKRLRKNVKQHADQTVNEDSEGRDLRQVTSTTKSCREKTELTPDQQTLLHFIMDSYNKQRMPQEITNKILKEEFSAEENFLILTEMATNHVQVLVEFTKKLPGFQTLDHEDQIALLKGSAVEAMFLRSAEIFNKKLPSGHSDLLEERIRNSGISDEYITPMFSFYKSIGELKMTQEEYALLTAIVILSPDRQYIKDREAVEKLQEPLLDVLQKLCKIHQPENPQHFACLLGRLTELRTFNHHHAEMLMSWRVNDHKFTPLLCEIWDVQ
Chain of Hepatocyte nuclear factor 6 (Homo sapiens) (Q9UBC0 whole entry, looked up, the tested form may be a part): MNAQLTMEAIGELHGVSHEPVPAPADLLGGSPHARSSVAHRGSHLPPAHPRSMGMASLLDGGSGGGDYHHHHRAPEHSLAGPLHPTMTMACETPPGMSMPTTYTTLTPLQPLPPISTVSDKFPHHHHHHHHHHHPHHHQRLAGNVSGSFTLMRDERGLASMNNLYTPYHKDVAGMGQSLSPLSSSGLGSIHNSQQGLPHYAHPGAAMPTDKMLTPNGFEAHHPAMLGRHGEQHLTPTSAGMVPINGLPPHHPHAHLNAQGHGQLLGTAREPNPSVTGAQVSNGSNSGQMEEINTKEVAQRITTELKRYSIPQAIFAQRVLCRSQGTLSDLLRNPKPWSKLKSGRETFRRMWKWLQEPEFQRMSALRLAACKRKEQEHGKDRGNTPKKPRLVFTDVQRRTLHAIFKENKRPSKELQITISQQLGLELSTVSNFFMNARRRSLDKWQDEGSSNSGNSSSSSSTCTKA
Chain of Hepatocyte nuclear factor 3-beta (Homo sapiens) (Q9Y261 whole entry, looked up, the tested form may be a part): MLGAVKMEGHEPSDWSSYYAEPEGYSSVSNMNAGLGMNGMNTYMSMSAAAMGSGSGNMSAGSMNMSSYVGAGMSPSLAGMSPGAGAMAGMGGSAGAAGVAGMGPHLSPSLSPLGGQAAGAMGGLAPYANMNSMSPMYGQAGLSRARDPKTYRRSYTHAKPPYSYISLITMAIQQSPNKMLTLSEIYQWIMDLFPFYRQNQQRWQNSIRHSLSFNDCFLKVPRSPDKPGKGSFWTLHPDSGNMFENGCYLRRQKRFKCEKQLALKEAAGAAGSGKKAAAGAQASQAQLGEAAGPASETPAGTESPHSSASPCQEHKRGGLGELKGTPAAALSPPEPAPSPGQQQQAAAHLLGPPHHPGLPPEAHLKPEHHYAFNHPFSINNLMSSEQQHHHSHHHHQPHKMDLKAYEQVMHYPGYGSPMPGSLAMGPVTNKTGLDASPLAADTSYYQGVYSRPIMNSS
Chain of Transcription factor E2F1 (Homo sapiens) (Q01094 whole entry, looked up): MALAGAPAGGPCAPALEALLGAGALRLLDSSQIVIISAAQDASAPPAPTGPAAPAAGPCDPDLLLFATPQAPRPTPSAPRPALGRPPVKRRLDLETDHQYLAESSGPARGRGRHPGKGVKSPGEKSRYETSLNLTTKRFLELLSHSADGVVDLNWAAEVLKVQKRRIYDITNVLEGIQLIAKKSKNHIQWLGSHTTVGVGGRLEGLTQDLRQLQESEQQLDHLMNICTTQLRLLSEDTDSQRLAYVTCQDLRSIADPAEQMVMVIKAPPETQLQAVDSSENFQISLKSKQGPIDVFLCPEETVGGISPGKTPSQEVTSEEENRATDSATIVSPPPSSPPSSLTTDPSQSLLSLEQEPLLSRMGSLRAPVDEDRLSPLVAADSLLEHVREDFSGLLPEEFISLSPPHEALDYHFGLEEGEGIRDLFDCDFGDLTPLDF
Chain of Hypoxia-inducible factor 1-alpha (Homo sapiens) (Q16665 whole entry, looked up): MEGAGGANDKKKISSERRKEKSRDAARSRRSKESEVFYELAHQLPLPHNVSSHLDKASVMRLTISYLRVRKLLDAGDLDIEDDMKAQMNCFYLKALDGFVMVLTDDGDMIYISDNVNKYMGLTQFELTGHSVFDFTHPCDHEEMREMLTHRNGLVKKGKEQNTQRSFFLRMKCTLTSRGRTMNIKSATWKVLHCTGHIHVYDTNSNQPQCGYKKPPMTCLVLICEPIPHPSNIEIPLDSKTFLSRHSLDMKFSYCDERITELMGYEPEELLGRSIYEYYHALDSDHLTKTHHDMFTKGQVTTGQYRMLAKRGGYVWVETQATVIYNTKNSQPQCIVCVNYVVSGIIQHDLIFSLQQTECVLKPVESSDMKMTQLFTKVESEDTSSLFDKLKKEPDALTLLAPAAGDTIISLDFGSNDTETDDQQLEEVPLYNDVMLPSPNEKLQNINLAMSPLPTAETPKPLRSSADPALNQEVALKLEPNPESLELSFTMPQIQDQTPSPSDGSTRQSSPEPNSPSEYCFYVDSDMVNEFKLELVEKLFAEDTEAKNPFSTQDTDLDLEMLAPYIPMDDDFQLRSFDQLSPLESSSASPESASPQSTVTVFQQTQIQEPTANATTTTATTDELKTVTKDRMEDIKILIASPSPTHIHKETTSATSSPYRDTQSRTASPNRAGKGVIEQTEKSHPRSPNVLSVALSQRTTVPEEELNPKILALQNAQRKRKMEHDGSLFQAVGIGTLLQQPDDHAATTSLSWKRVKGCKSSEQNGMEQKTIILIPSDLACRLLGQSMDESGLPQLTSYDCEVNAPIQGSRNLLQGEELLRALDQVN
Chain of Heat shock factor protein 1 (Homo sapiens) (Q00613 whole entry, looked up): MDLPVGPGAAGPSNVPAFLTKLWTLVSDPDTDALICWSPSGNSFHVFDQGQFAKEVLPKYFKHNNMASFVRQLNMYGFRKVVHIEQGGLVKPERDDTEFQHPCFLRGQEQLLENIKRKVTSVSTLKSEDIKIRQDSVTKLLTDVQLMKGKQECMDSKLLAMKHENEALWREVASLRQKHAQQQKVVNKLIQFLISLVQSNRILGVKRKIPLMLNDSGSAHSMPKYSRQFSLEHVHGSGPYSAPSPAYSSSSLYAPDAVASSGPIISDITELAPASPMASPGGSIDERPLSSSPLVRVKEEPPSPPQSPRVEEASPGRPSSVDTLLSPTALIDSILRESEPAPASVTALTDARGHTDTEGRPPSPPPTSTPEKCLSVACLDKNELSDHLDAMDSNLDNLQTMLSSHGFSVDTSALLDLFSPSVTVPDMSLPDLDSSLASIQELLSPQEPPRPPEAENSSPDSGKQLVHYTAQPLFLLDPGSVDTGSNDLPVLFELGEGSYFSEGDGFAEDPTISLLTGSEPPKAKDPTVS

CC1(C)C(C=C(Cl)Cl)C1C(=O)OC(C#N)c1ccc(F)c(Oc2ccccc2)c1 (centres undefined)
not listed: [18] | [19] | [20]
inactive: all other assays above

[2H]C1([2H])[n+]2ccccc2-c2cccc[n+]2C1([2H])[2H]
active: [1] 90.7 µM | [2] 78.7 µM
not listed: [19] | [20]
inactive: all other assays above

CN1CSC(=S)N(C)C1
active: [17] 50 µM
not listed: [18] | [20]
inactive: all other assays above

CCOC1Oc2ccc(OS(C)(=O)=O)cc2C1(C)C (centres undefined)
active: [17] 50 µM
not listed: [11] | [16] | [19] | [20]
inactive: all other assays above

CCS(=O)(=O)c1cccnc1S(=O)(=O)NC(=O)Nc1nc(OC)cc(OC)n1
not listed: [6] | [18] | [20]
inactive: all other assays above

CC(C)(C)C(O)C(Oc1ccc(Cl)cc1)n1cncn1 (centres undefined)
inactive: [1] | [2] | [3] | [4] | [5] | [7] | [8] | [9] | [10] | [12] | [13] | [14] | [15] | [16] | [17]
active: [7] 16.9 µM | [17] 7.83 µM

O=C(O)COc1ccc(Cl)cc1Cl
not listed: [6] | [16] | [19]
inactive: all other assays above

O=C(O)CCCOc1ccc(Cl)cc1Cl
not listed: [6] | [11] | [18] | [19]
inactive: all other assays above

Clc1ccccc1-c1nnc(-c2ccccc2Cl)nn1
not listed: [11] | [18] | [19] | [20]
inactive: all other assays above

COP(=S)(OC)Oc1ccc([N+](=O)[O-])cc1
not listed: [11] | [18] | [20]
inactive: all other assays above

CNC(=O)Oc1ccccc1OC(C)C
not listed: [18] | [19] | [20]
inactive: all other assays above

COc1nn(CSP(=S)(OC)OC)c(=O)s1
active: [6] 24.8 µM
not listed: [18] | [20]
inactive: all other assays above

N#Cc1c(Cl)c(Cl)c(Cl)c(C#N)c1Cl
not listed: [18] | [20]
inactive: all other assays above

CC(C)OC(=O)Nc1cccc(Cl)c1
active: [4] 94.5 µM | [17] 50 µM
not listed: [11] | [18] | [20]
inactive: all other assays above
